In PubChem BioAssay (NCATS) one finds Potency and activity change, negative = cytotoxicity data, which are given here for 19 compounds.

Common to all, as to test: Primary qHTS to identify gynecologic anti-cancer compounds using libraries of approved drugs and bioactive compounds (AID 1345084); note: nearly all actives have a fitted effect of over 55% in size
A general note: qHTS replaces the single test concentration by a dilution series.

One test has as its system C33A. Particulars: Gynecologic cancer cell panel viability, ATPlite luminescence, 48 h; series mostly up to 57.5 µM. Put shortly: (§1)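 Luminescence from the ATPlite ATP-monitoring reagent indicates viable cell number; lower signal means cytotoxicity. Cells received compound 16 h after seeding and were exposed for 48 h across five concentrations.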
A general note: In ATP-based viability assays light output follows the ATP content of the culture.

The test system of the next test is CAOV3. Conditions: Gynecologic cancer cell panel viability, ATPlite luminescence, 48 h; series mostly up to 57.5 µM. Put shortly: as §1
The subject of the next test is CASKI. Particulars: Gynecologic cancer cell panel viability, ATPlite luminescence, 48 h; series mostly up to 57.5 µM. The procedure, abridged: as §1
A further test concerns Es-2. Conditions: Gynecologic cancer cell panel viability, ATPlite luminescence, 48 h; series mostly up to 57.5 µM. Put shortly: as §1
In the next test the test system is HeLa. Conditions: Gynecologic cancer cell panel viability, ATPlite luminescence, 48 h; series mostly up to 57.5 µM. The procedure, abridged: as §1
A further test concerns Hek293T. Particulars: Gynecologic cancer cell panel viability, ATPlite luminescence, 48 h, control line for the selectivity index; series mostly up to 57.5 µM. The procedure, abridged: as §1
In a further test the test system is JEG-3. Particulars: Gynecologic cancer cell panel viability, ATPlite luminescence, 48 h; series mostly up to 57.5 µM. The procedure, abridged: as §1
A further test deals with OV90. Conditions: Gynecologic cancer cell panel viability, ATPlite luminescence, 48 h; series mostly up to 57.5 µM. The procedure, abridged:
as §1

Records with an inconclusive call do not appear. A number with no mark means an inactive call. Activity calls are given as the source filed them. Calls come from the whole dose curve; as a rule, active = well fitted cell-killing curve with a large enough effect; inconclusive = small, poorly fitted or top-dose-only effect, or effect the other way; inactive = flat fitted curve, though single readings scatter.
% is set by controls: 0 for no effect and ±100 for the full control effect; potency is the fitted concentration of half-maximal effect.

Turning to `CC(CCc1ccc(O)cc1)O[C@@H]1O[C@H](CO[C@H]2OC[C@](O)(CO)[C@H]2O)[C@@H](O)[C@H](O)[C@H]1O` (some centres undefined), the Potency entry in the test with C33A, with CAOV3, in the test on CASKI, with Es-2, with HeLa and with Hek293T was “inactive” in each case. In addition, the Potency result with JEG-3 and in the test on OV90 was “inactive” each time.

Take `COc1cc(CCNCc2ccccc2O)c(OC)cc1C#N`: the Potency result in the test with C33A, in the test on CAOV3, in the test with CASKI, with Es-2, in the test on HeLa and in the test on Hek293T was “inactive” in each case. Also, the Potency result with JEG-3 and in the test with OV90 was “inactive” throughout.

For the compound `O=C1C[C@@H]2OCC=C3CN4CC[C@]56c7ccccc7N1[C@H]5[C@H]2[C@H]3C[C@H]46`, the Potency result in the test with C33A, in the test on CAOV3, in the test with CASKI, with Es-2, in the test on HeLa and in the test with Hek293T was “inactive” in each case. Further, the Potency result in the test with JEG-3 and in the test with OV90 was “inactive” each time.

Take `CC(C)(C)c1cc(C(C)(C)C)c2c(c1)C(O)(C(F)(F)F)C(=O)O2` (centres undefined): the Potency entry in the test with C33A, in the test on CAOV3, with CASKI, with Es-2, in the test on HeLa and in the test with Hek293T was “inactive” throughout. Also, the Potency result in the test on JEG-3 and with OV90 was “inactive” each time.

Take `COc1ccccc1CN[C@H]1C2CCN(CC2)[C@H]1C(c1ccccc1)c1ccccc1`: the Potency entry with C33A, with CAOV3, with CASKI, in the test on Es-2, in the test on HeLa and in the test on Hek293T was “inactive” in each case. Also, in the test with JEG-3, the Potency entry is “inactive”.

With `CO[C@H]1[C@H](O)[C@H](O[C@H]2CC[C@]3(C)C4CC[C@]5(C)[C@H](C6=CC(=O)OC6)CC[C@]5(O)C4CC[C@@H]3C2)O[C@@H](C)[C@@H]1O` (some centres undefined), the Potency in the test with C33A was 0.0891 µM (active); in the test on CAOV3 it was 0.126 µM (active); in the test on CASKI it was 0.224 µM (active); with Es-2, 0.0794 µM (active); in the test on HeLa, 0.0891 µM (active); with Hek293T, 0.0891 µM (active). Besides, the Potency with JEG-3 was 0.178 µM (active); in the test with OV90, 0.282 µM (active).

As to `COC1CC(=O)C23C(=O)NC(CC(C)C)C2C(C)=C(C)C(OO)C3/C=C(\C)CCC(O)C1O` (centres undefined), the Potency result in the test with C33A, in the test with CAOV3, in the test with CASKI, in the test on Es-2, in the test on HeLa and in the test with Hek293T was “inactive” throughout. Moreover, the Potency entry with JEG-3 and with OV90 was “inactive” in each case.

In the case of `CC1=C2C(=O)C3[C@@H](CC=C4C[C@@H](O)CC[C@@]43C)[C@@H]2CC[C@]12O[C@@H]1C[C@H](C)CN[C@H]1[C@H]2C` (some centres undefined), the Potency result with C33A, in the test with CAOV3, in the test on CASKI, with Es-2, with HeLa and in the test on Hek293T was “inactive” in each case. For the same compound, the Potency entry in the test on JEG-3 and with OV90 was “inactive” each time.

On to `CC(=O)O[C@H]1C[C@@H](OC(C)=O)C(C)(C)C2C[C@@H](O)[C@]3(C)C(CC[C@@]4(C)[C@H](C5=CC(=O)OC5O)C[C@H]5O[C@]543)[C@]21C` (some centres undefined), for which the Potency result in the test on C33A, in the test with CAOV3, in the test on CASKI, in the test on Es-2, in the test on HeLa and in the test on Hek293T was “inactive” each time. Further, the Potency result with JEG-3 and in the test on OV90 was “inactive” in each case.

For `CN(C)CCc1c[nH]c2ccc(CN3CCN(C)S3(=O)=O)cc12`, the Potency entry in the test on C33A, in the test with CAOV3, in the test on CASKI, in the test with Es-2, in the test with HeLa and in the test with Hek293T was “inactive” each time. For the same compound, the Potency entry with JEG-3 and in the test with OV90 was “inactive” throughout.

With `Cc1cn(C[C@H](N)C(=O)O)c(=O)n(Cc2cc(-c3ccccc3)sc2C(=O)O)c1=O`, the Potency entry with C33A, with CAOV3, in the test on CASKI, in the test with Es-2, with HeLa and with Hek293T was “inactive” each time. The Potency entry with JEG-3 and with OV90 was “inactive” throughout.

As to `Oc1ccc2c3c1O[C@H]1[C@H](N(CCCl)CCCl)CC[C@@]4(O)[C@@H](C2)N(CC2CC2)CC[C@]314`, the activity change, negative = cytotoxicity in the test with C33A was 3.36% [at 11.6 µM]; in the test with CAOV3 it was 11.9% [at 11.6 µM]; in the test on CASKI, 18.4% [at 11.6 µM]; in the test on Es-2, 3.95% [at 11.6 µM]; with HeLa, 1.82% [at 11.6 µM]; with Hek293T it was 0.845% [at 11.6 µM]. In addition, the values for the activity change, negative = cytotoxicity in the test with JEG-3 and with OV90 were -5.35% [at 11.6 µM] and 0.162% [at 11.6 µM], respectively.

Take `OCCCCC#Cc1cncc(OC[C@@H]2CCN2)c1`: the Potency result with C33A, with CAOV3, in the test with CASKI, in the test with Es-2, in the test on HeLa and in the test with Hek293T was “inactive” throughout. Moreover, the Potency result with JEG-3 and in the test with OV90 was “inactive” throughout.

Consider `CN[C@H]1[C@H](O)[C@H](O[C@@H]2[C@@H](O)[C@H](O[C@H]3O[C@H]([C@H](C)O)[C@@H](O)[C@H](O)[C@H]3N)[C@@H](N)C[C@H]2N)OC[C@@]1(C)O`, for which the Potency result with C33A, in the test with CAOV3, in the test with CASKI, in the test with Es-2, in the test on HeLa and in the test on Hek293T was “inactive” throughout. The Potency result with JEG-3 and in the test on OV90 was “inactive” throughout.

In the case of `C[C@]12CC[C@H]3[C@@H]([C@H](O)CC4=CC(=O)CC[C@@]43C)[C@@H]1CC[C@@H]2O`, the Potency result with C33A, with CAOV3, with CASKI, in the test with Es-2, in the test with HeLa and in the test on Hek293T was “inactive” each time. Besides, the Potency result in the test with JEG-3 and in the test with OV90 was “inactive” throughout.

For the compound `CC(C)C1(OO)C=C2C(=O)CC3C(C)(C(=O)O)CCCC3(C)C2CC1` (centres undefined), the Potency result with C33A, with CAOV3, in the test on CASKI, in the test on Es-2, in the test on HeLa and in the test with Hek293T was “inactive” in each case. The Potency result in the test on JEG-3 and in the test with OV90 was “inactive” each time.

As to `COC1CC(OC2CCC3(C)C(=CCC4C3CCC3(C)C(C(C)OC5OC(COC6OC(CO)C(O)C(O)C6O)C(O)C(O)C5O)CCC43O)C2)OC(C)C1OC1OC(C)C(O)C(OC)C1O` (centres undefined), the activity change, negative = cytotoxicity is 6.28% [at 11.6 µM] in the test on C33A; 3.88% [at 11.6 µM] with CAOV3; 4.6% [at 11.6 µM] in the test on CASKI; -3.02% [at 11.6 µM] in the test on Es-2; -1.19% [at 11.6 µM] in the test with HeLa; 5.95% [at 11.6 µM] in the test on Hek293T. Further, the activity change, negative = cytotoxicity in the test on JEG-3 was -7.91% [at 11.6 µM]; in the test on OV90, 0.938% [at 11.6 µM].

As to `COC1CC(OC2CCC3(C=O)C(CCC4C3CCC3(C)C(C5=CC(=O)OC5)CCC43O)C2)OC(C)C1OC1OC(CO)C(O)C(O)C1O` (centres undefined), the Potency in the test with C33A was 0.158 µM (active); with CAOV3, 0.631 µM (active); with CASKI it was 1.12 µM (active); with Es-2 it was 0.355 µM (active); with HeLa, 0.282 µM (active); with Hek293T, 0.398 µM (active). For the same compound, the Potency in the test on OV90 was 0.891 µM (active).

With `Cn1ncnc1COc1nn2c(-c3c(F)cccc3F)nnc2cc1C1CCC1`, the Potency entry with C33A, with CASKI, with Es-2, in the test on HeLa, with Hek293T and with JEG-3 was “inactive” throughout. Also, the Potency entry in the test with OV90 is “inactive”.
